Assay outcomes deposited in PubChem BioAssay by several laboratories.
A selection: hits, their analogues and other compounds. The true share with any hit is near 2.3%.
V-ATPase pH: regulators of yeast V-ATPase proton pumping, primary screen, pHLuorin cytosolic pH fluorescence. response, % at 10 µM. 350,000 tested, 0.37% active. AID 504577, 2011. S. cerevisiae; in the data active = response mostly above about 7.3%, no sharp cut-off; inactive = mostly below about 5.4%; also: actives read high
proKLK7 act: proKLK7 zymogen activators, primary screen, biochemical, fluorescence intensity; purified proKLK7, EDANS-DABCYL substrate fluorescence; 100% is mature enzyme control, 0% vehicle; activation, % at 7 µM; 370,000 tested, 0.9% active; AID 652039, 2013;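 active = activation above the mean of all tested compounds plus 3 SD, computed per campaign excluding outliers beyond control limits, cut at about 13% in these data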
Target sequence (P49862 whole entry, looked up): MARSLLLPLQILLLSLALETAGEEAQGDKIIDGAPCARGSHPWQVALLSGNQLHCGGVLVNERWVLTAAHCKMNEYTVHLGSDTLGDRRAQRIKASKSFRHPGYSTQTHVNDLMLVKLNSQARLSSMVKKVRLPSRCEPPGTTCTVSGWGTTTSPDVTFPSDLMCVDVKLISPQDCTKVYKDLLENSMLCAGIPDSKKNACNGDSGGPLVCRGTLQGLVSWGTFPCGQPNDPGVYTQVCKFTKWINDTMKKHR
ADAM17 inh: ADAM17 inhibitors, primary screen, biochemical, QFRET; inhibition, % at 6.95 µM; AID 720648, 2013; 370,000 tested, 0.83% active; recombinant ADAM17, EDANS/DABCYL FRET peptide cleavage; Disintegrin and metalloproteinase domain-containing protein 17 (Homo sapiens), P78536;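 active = inhibition above the mean of compounds lying between control limits plus 3 SD, set per campaign, cut at about 8.5% in these data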
ADAM10 inh: human ADAM10 inhibitors, primary screen, biochemical, QFRET, HTS; recombinant ADAM10, EDANS/DABCYL FRET peptide cleavage, 3 h; inhibition, % at 7 µM; 370,000 tested, 0.62% active;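 active = inhibition above a per-campaign cutoff equal to the mean of compounds falling between control-based bounds plus 3 SD, cut at about 20% in these data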
proKLK7 act conf: proKLK7 zymogen activators, confirmation, biochemical, fluorescence intensity, triplicate. AID 686949, 2013. purified proKLK7, EDANS-DABCYL substrate fluorescence; scaled: vehicle 0, mature enzyme 100. shares compounds with proKLK7 act. 3,200 tested, 68% active. activation, % at 7 µM;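 active = activation, as change over the incubation, above the mean of all tested compounds plus 3 SD, cut at about 13% in these data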
EDANS interfere: EDANS-DABCYL substrate optical interference, artefact control for kallikrein-7 zymogen activator project, biochemical, fluorescence intensity, high throughput; shares compounds with proKLK7 act; 3,200 tested, 80% active; AID 686952, 2013; activation, % at 7 µM; no enzyme, 4 h; solvent 0%, active enzyme control 100%;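 active = activation above the all-compound mean plus 3 SD, ignoring values outside control-based bounds, cut at about 4.8% in these data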;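 also: value is the 4 h activation minus the activation read at time zero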
ADAM10 confirm: human ADAM10 inhibitors, confirmation, biochemical, QFRET, triplicate. 2,100 tested, 1% active. inhibition, % at 6.95 µM. shares compounds with ADAM10 inh. ADAM10 QFRET peptide cleavage, EDANS fluorescence;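 active = inhibition above about 20% chosen separately for each screening run, limit read from the data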
ADAM17 counter: ADAM17 inhibitors, counter-screen for ADAM10 exosite inhibitor project, biochemical, QFRET, high throughput; 2,100 tested, 0.5% active; AID 743214, 2013; shares compounds with ADAM10 inh; inhibition, % at 6.95 µM; ADAM17 QFRET peptide cleavage, EDANS fluorescence;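 active = mean triplicate inhibition above the solvent-only control wells' mean plus 3 SD, cut at about 12% in these data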
Numbers stand for hits; n = inactive; x = not tested or not shown.

SMILES	V-ATPase pH	proKLK7 act	ADAM17 inh	ADAM10 inh	ADAM10 confirm	ADAM17 counter	others
CCCCCCC(C)(C)c1ccc([C@@H]2C[C@H](O)CC[C@H]2CCCO)c(O)c1	n	n	n	27	n	n
CCN1C(=O)C(=Cc2ccc(N3CCOCC3)o2)C(=O)N(CC)C1=S	n	n	n	25	n	n
CCCC/C(C)=C/[C@@H](NP(=O)(c1ccccc1)c1ccccc1)c1ccccc1	n	n	n	20	n	n
COC(=O)C1=C(c2ccccc2OCc2ccccc2)C[C@@H]2CC[C@H]1N2C(=O)NCc1ccc(F)cc1	n	n	n	n	x	x
CCC(=O)OC1CCC2C3CCC4CC(=O)C=CC4(C)C3CCC12C (configuration not stated)	n	n	n	n	x	x
COC(=O)c1ccc(NC(=O)CSc2nc3ccc(N4C(=O)C5C6C=CC(C6)C5C4=O)cc3s2)cc1 (configuration not stated)	n	n	n	25	n	n
O=C(O)C1Cc2ccccc2N2CCCC12 (configuration not stated)	n	n	n	n	x	x
CCOc1ccccc1OCC(=O)Nc1ccc(Cl)cc1C(=O)c1ccccc1	n	n	n	n	x	x
O=C1NCN(c2ccccc2)C12CCN(C(CCc1ccccc1)c1nnnn1-c1ccc3c(c1)OCCO3)CC2 (configuration not stated)	x	n	11	25	n	n
CC1=Nc2ccccc2/C1=C/c1c(O)[nH]c(=O)[nH]c1=O	n	n	n	n	x	x
COc1cc2c(cc1OC)C(c1c(O)n(CCc3ccccc3)c(=S)[nH]c1=O)NCC2 (configuration not stated)	x	95	n	n	x	x	proKLK7 act conf=85;EDANS interfere=84
CCCCn1c(O)c(C(C)=NCC2CCCO2)c(=O)[nH]c1=O (configuration not stated)	n	n	n	n	x	x
C[C@]12CCC(=O)C=C1CC[C@@H]1C2[C@H](O)C[C@]2(C)C(=O)CCC12 (some centres not stated)	n	n	n	n	x	x
CC(C)C[C@H]1N=C(c2ccccc2)c2ccccc2N(CC(=O)NC(C)(C)C)C1=O	x	n	n	n	x	x
Cc1ccc(C2=CCNCC2)cc1	n	n	n	n	x	x
O=C(COC(=O)c1cccc(O)c1)Nc1ccc(Cl)cc1C(=O)c1ccccc1	n	n	n	23	n	n
Cc1ccc2c(c1)=NC(=O)/C(=C/c1c(O)[nH]c(=O)[nH]c1=O)C=2	n	18	n	n	x	x	proKLK7 act conf=46;EDANS interfere=45
COC(=O)C1=C(c2ccccc2OCc2ccccc2)C[C@@H]2CC[C@H]1N2C(=O)NCc1ccc(C(C)(C)C)cc1	n	n	n	25	n	n
COC(=O)C1=C(c2cccc(OCc3ccccc3)c2)C[C@@H]2CC[C@H]1N2C(=O)NCc1ccc([N+](=O)[O-])cc1	n	n	n	26	n	n
